Our source for the Potency values is PubChem BioAssay (NCATS).

Molecules are shown by their SMILES. Records with an inconclusive call do not appear. Activity calls are given as the source filed them. Calls come from the whole dose curve; as a rule, active = well fitted cell-killing curve with a large enough effect; inconclusive = small, poorly fitted or top-dose-only effect, or effect the other way; inactive = no such curve, though single readings can be large or run the other way.
Note: nearly all actives have a fitted effect of over 35% in size.
Potency is the fitted concentration of half-maximal effect.

The nature of the first assay: Quantitative High-Throughput drug screen in 47 multiple myeloma cell lines against the NCATS MIPE library collection: SKMM1_PLB cell viability assay (AID 1919863). The settings on record: SKMM1 myeloma viability, CellTiter-Glo ATP, 48 h; viability: hits give low values. The method in brief:
(§1)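 Readout: median RLU from CellTiter-Glo after 5 min at room temperature. Preceding step was 48 h drug treatment of 500 cells/well at 37 °C, 5% CO2, with DMSO-only and media-only control wells.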
On the technique in general: Cellular ATP, detected with luciferase, serves as a proxy for viable cell number.
As for `CC=C1NC(=O)[C@H]2CSSCCC=C[C@H](CC(=O)N[C@H](C(C)C)C(=O)N2)OC(=O)[C@H](C(C)C)NC1=O`, the Potency was 0.0418 µM (active).

As to `O=C(Nc1nc2cccc(-c3ccc(CN4CCS(=O)(=O)CC4)cc3)n2n1)C1CC1`, the Potency was 16.6 µM (active).

On to `COCCn1c2c([n+](Cc3cnccn3)c1C)C(=O)c1ccccc1C2=O`, for which the Potency was 0.0372 µM (active).

Turning to `CCc1c2c(nc3ccc(O)cc13)-c1cc3c(c(=O)n1C2)COC(=O)[C@]3(O)CC`, the Potency was 0.469 µM (active).

Consider `CCC[C@H](NC(=O)C(C#N)=Cc1cccc(Br)n1)c1ccccc1`, for which the Potency is 2.96 µM (active).

As for `CC(NCc1ccc2c(c1)nc(NC(=O)c1ccc(-c3cn[nH]c3)s1)n2CC(C)(C)O)C(C)(C)C` (stereo not given), the Potency was 0.743 µM (active).

In the case of `CNC(=O)c1c(F)cccc1Nc1nc(Nc2cc3c(cc2OC)CCN3C(=O)CN(C)C)nc2[nH]ccc12`, the Potency is 10.5 µM (active).

With `CC(C)CC(=O)Nc1n[nH]c2c1CN(C(=O)C1CCN(C)CC1)C2(C)C`, the Potency was 4.69 µM (active).

For the compound `COc1cc2c(cc1-c1c(C)noc1C)ncc1[nH]c(=O)n([C@H](C)c3ccccn3)c12`, the Potency is 0.743 µM (active).

On to `COc1cc(=C2C=c3ccccc3=N2)[nH]c1=Cc1[nH]c(C)cc1C`, for which the Potency is 4.18 µM (active).

On to `Nc1nc(Nc2ccc(S(N)(=O)=O)cc2)nn1C(=O)c1c(F)cccc1F`, for which the Potency was 10.5 µM (active).

Regarding `NC(=O)c1c(OCc2c(F)cc(Br)cc2F)nsc1NC(=O)NCCCCN1CCCC1`, the Potency was 29.6 µM (active).

In the case of `CCOC(=O)C1=C(C)NC2=C(C(=O)CC(C)(C)C2)C1c1ccc(-c2ccccc2)cc1` (stereo not given), the Potency was 23.5 µM (active).

Turning to `Nc1cc(C(F)(F)F)c(-c2cc(N3CCOCC3)nc(N3CCOCC3)n2)cn1`, the Potency is 0.662 µM (active).

`O=C(Nc1cn[nH]c1-c1nc2ccc(CN3CCOCC3)cc2[nH]1)NC1CC1`: the Potency was 10.5 µM (active).

As to `C[C@@]12O[C@@H](C[C@]1(O)CO)n1c3ccccc3c3c4c(c5c6ccccc6n2c5c31)CNC4=O`, the Potency is 5.26 µM (active).

Regarding `CNC(=O)c1cc(Oc2ccc(NC(=O)Nc3cc(C(C)(C)C)nn3-c3ccc4ncccc4c3)c(F)c2)ccn1`, the Potency was 14.8 µM (active).

In the case of `O=C(CCCCCCC(=O)Nc1ccc([C@H]2O[C@@H](CSc3nc(-c4ccccc4)c(-c4ccccc4)o3)C[C@@H](c3ccc(CO)cc3)O2)cc1)NO`, the Potency is 23.5 µM (active).

Regarding `O=C(NCCCNc1nc(Nc2cccc(NC(=O)N3CCCC3)c2)ncc1I)c1cccs1`, the Potency is 20.9 µM (active).

`NC1(Cc2ccc(Cl)cc2)CCN(c2ncnc3[nH]ccc23)CC1`: the Potency is 18.7 µM (active).

On to `CC(C)[C@H](C(=O)Nc1ccc(C(=O)NO)cc1)c1ccccc1`, for which the Potency is 1.18 µM (active).

With `COC(=O)Nc1ccc(-c2nc(N3CCOCC3)c3cnn(C4CCN(Cc5cccnc5)CC4)c3n2)cc1`, the Potency was 2.09 µM (active).

On to `C#Cc1cccc(Nc2ncnc3cc(OC)c(OCCCCCCC(=O)NO)cc23)c1`, for which the Potency is 0.418 µM (active).

For `CCC1=C[C@@H]2CN(C1)Cc1c([nH]c3ccccc13)[C@@](C(=O)OC)(c1cc3c(cc1OC)N(C)[C@@H]1[C@@](O)(C(=O)OC)[C@H](OC(C)=O)[C@]4(CC)C=CCN5CC[C@]31[C@@H]54)C2`, the Potency was 0.0235 µM (active).

In the case of `CN1CCN(Cc2ccc(NC(=O)Nc3ccc(Oc4cc(NC(=O)C5CC5)ncn4)cc3)cc2C(F)(F)F)CC1`, the Potency was 0.332 µM (active).

As for `C=CC(=O)Nc1cc2c(Nc3ccc(F)c(Cl)c3)ncnc2cc1OCCCN1CCOCC1`, the Potency is 16.6 µM (active).

On to `O=C(Cc1ccc(-c2ccc(OCCN3CCOCC3)cc2)cn1)NCc1ccccc1`, for which the Potency was 0.0166 µM (active).

Consider `CC(C)c1ccc(Cn2ccc3c4c(N)nc(NC5CC5)nc4ccc32)cc1`, for which the Potency is 11.8 µM (active).

On to `COCCOc1ccc2c(c1)ncn2-c1ccc2cccc(N3CCC(N)CC3)c2n1`, for which the Potency was 23.5 µM (active).

Take `Cc1ccc(-c2ncn(-c3ccc(Nc4nccc(-c5cccc(N6CCOCC6)c5)n4)cc3)n2)cn1`: the Potency is 0.235 µM (active).

Turning to `CC[C@@]1(O)C(=O)OCc2c1cc1n(c2=O)Cc2cc3cc(O)ccc3nc2-1`, the Potency is 1.32 µM (active).

With `c1cc(-c2cnn3cc(-c4ccc(OCCN5CCCCC5)cc4)cnc23)ccn1`, the Potency was 20.9 µM (active).

As to `CC(C)c1cnn2c(NCc3ccccc3)cc(N[C@@H](CO)[C@H](O)CO)nc12`, the Potency was 0.372 µM (active).

Turning to `C[C@@H](Oc1cc(-c2cnn(C3CCNCC3)c2)cnc1N)c1c(Cl)ccc(F)c1Cl`, the Potency is 7.43 µM (active).

As to `COc1cccc2nc(-c3cccs3)nc(NN3C(=O)C=C(C)C3=O)c12`, the Potency is 1.05 µM (active).

The next assay is described as follows: Quantitative High-Throughput drug screen in 47 multiple myeloma cell lines against the NCATS MIPE library collection: U266_ATCC cell viability assay (AID 1919864). To be noted: U266 myeloma viability, CellTiter-Glo ATP luminescence, 48 h; series mostly up to 45.8 µM. The method in brief:
as §1
Regarding `CC=C1NC(=O)[C@H]2CSSCCC=C[C@H](CC(=O)N[C@H](C(C)C)C(=O)N2)OC(=O)[C@H](C(C)C)NC1=O`, the Potency was 0.0372 µM (active).

`O=C(Nc1nc2cccc(-c3ccc(CN4CCS(=O)(=O)CC4)cc3)n2n1)C1CC1`: the Potency was 14.8 µM (active).

Consider `COCCn1c2c([n+](Cc3cnccn3)c1C)C(=O)c1ccccc1C2=O`, for which the Potency is 0.0059 µM (active).

Take `CCc1c2c(nc3ccc(O)cc13)-c1cc3c(c(=O)n1C2)COC(=O)[C@]3(O)CC`: the Potency was 0.743 µM (active).

For the compound `CCC[C@H](NC(=O)C(C#N)=Cc1cccc(Br)n1)c1ccccc1`, the Potency is 5.9 µM (active).

For the compound `CC(NCc1ccc2c(c1)nc(NC(=O)c1ccc(-c3cn[nH]c3)s1)n2CC(C)(C)O)C(C)(C)C` (stereo not given), the Potency is 0.332 µM (active).

Turning to `CNC(=O)c1c(F)cccc1Nc1nc(Nc2cc3c(cc2OC)CCN3C(=O)CN(C)C)nc2[nH]ccc12`, the Potency was 3.32 µM (active).

Consider `CC(C)CC(=O)Nc1n[nH]c2c1CN(C(=O)C1CCN(C)CC1)C2(C)C`, for which the Potency was 1.87 µM (active).

Take `COc1cc2c(cc1-c1c(C)noc1C)ncc1[nH]c(=O)n([C@H](C)c3ccccn3)c12`: the Potency was 18.7 µM (active).

In the case of `COc1cc(=C2C=c3ccccc3=N2)[nH]c1=Cc1[nH]c(C)cc1C`, the Potency is 5.26 µM (active).

`Nc1nc(Nc2ccc(S(N)(=O)=O)cc2)nn1C(=O)c1c(F)cccc1F`: the Potency was 7.43 µM (active).

As to `NC(=O)c1c(OCc2c(F)cc(Br)cc2F)nsc1NC(=O)NCCCCN1CCCC1`, the Potency is 29.6 µM (active).

`CCOC(=O)C1=C(C)NC2=C(C(=O)CC(C)(C)C2)C1c1ccc(-c2ccccc2)cc1` (stereo not given): the Potency was 26.4 µM (active).

With `Nc1cc(C(F)(F)F)c(-c2cc(N3CCOCC3)nc(N3CCOCC3)n2)cn1`, the Potency is 4.69 µM (active).

For the compound `O=C(Nc1cn[nH]c1-c1nc2ccc(CN3CCOCC3)cc2[nH]1)NC1CC1`, the Potency was 2.35 µM (active).

Regarding `C[C@@]12O[C@@H](C[C@]1(O)CO)n1c3ccccc3c3c4c(c5c6ccccc6n2c5c31)CNC4=O`, the Potency was 2.09 µM (active).

For the compound `CNC(=O)c1cc(Oc2ccc(NC(=O)Nc3cc(C(C)(C)C)nn3-c3ccc4ncccc4c3)c(F)c2)ccn1`, the Potency was 13.2 µM (active).

As for `O=C(CCCCCCC(=O)Nc1ccc([C@H]2O[C@@H](CSc3nc(-c4ccccc4)c(-c4ccccc4)o3)C[C@@H](c3ccc(CO)cc3)O2)cc1)NO`, the Potency is 13.2 µM (active).

With `O=C(NCCCNc1nc(Nc2cccc(NC(=O)N3CCCC3)c2)ncc1I)c1cccs1`, the Potency is 18.7 µM (active).

For the compound `NC1(Cc2ccc(Cl)cc2)CCN(c2ncnc3[nH]ccc23)CC1`, the Potency was 20.9 µM (active).

As for `CC(C)[C@H](C(=O)Nc1ccc(C(=O)NO)cc1)c1ccccc1`, the Potency is 0.935 µM (active).

For `COC(=O)Nc1ccc(-c2nc(N3CCOCC3)c3cnn(C4CCN(Cc5cccnc5)CC4)c3n2)cc1`, the Potency was 18.7 µM (active).

As for `C#Cc1cccc(Nc2ncnc3cc(OC)c(OCCCCCCC(=O)NO)cc23)c1`, the Potency was 0.105 µM (active).

Consider `CCC1=C[C@@H]2CN(C1)Cc1c([nH]c3ccccc13)[C@@](C(=O)OC)(c1cc3c(cc1OC)N(C)[C@@H]1[C@@](O)(C(=O)OC)[C@H](OC(C)=O)[C@]4(CC)C=CCN5CC[C@]31[C@@H]54)C2`, for which the Potency was 14.8 µM (active).

In the case of `CN1CCN(Cc2ccc(NC(=O)Nc3ccc(Oc4cc(NC(=O)C5CC5)ncn4)cc3)cc2C(F)(F)F)CC1`, the Potency is 0.418 µM (active).

`C=CC(=O)Nc1cc2c(Nc3ccc(F)c(Cl)c3)ncnc2cc1OCCCN1CCOCC1`: the Potency was 18.7 µM (active).

For the compound `O=C(Cc1ccc(-c2ccc(OCCN3CCOCC3)cc2)cn1)NCc1ccccc1`, the Potency is 0.0935 µM (active).

Turning to `CC(C)c1ccc(Cn2ccc3c4c(N)nc(NC5CC5)nc4ccc32)cc1`, the Potency was 13.2 µM (active).

As to `COCCOc1ccc2c(c1)ncn2-c1ccc2cccc(N3CCC(N)CC3)c2n1`, the Potency was 8.33 µM (active).

In the case of `Cc1ccc(-c2ncn(-c3ccc(Nc4nccc(-c5cccc(N6CCOCC6)c5)n4)cc3)n2)cn1`, the Potency was 0.132 µM (active).

`CC[C@@]1(O)C(=O)OCc2c1cc1n(c2=O)Cc2cc3cc(O)ccc3nc2-1`: the Potency is 2.96 µM (active).

Turning to `c1cc(-c2cnn3cc(-c4ccc(OCCN5CCCCC5)cc4)cnc23)ccn1`, the Potency was 13.2 µM (active).

Consider `CC(C)c1cnn2c(NCc3ccccc3)cc(N[C@@H](CO)[C@H](O)CO)nc12`, for which the Potency was 0.296 µM (active).

Take `C[C@@H](Oc1cc(-c2cnn(C3CCNCC3)c2)cnc1N)c1c(Cl)ccc(F)c1Cl`: the Potency was 14.8 µM (active).

With `COc1cccc2nc(-c3cccs3)nc(NN3C(=O)C=C(C)C3=O)c12`, the Potency was 0.118 µM (active).
